Experimental data reported in PubChem BioAssay (Tox21).
Inconclusive results are not listed. Entries that show only a call come without a potency. Active and inactive are the calls of the source. Unless noted, calls come from the whole dose curve.

What follows are compounds tested on thyroid hormone receptor (rat, GH3 cells) (assay: qHTS assay to identify small molecule agonists of the thyroid receptor (TR) signaling pathway (AID 743066)). Conditions: GH3.TRE-Luc cells, TR agonist luciferase, 24 h; series mostly up to 83.9 µM.

Row | Compound | Potency
1 | Cc1ccc(C(=O)C(C)CN2CCCCC2)cc1 (centres undefined) | inactive
2 | ClC(Cl)(Cl)c1ccc(C(Cl)(Cl)Cl)cc1 | inactive
3 | COC(=O)C(C)=O | inactive
4 | C=C(C)C(=O)OCCN(C)C | inactive
5 | CC(=O)N(O)CCCCCNC(=O)CCC(=O)N(O)CCCCCNC(=O)CCC(=O)N(O)CCCCCN | inactive
6 | C[C@H](CCC(=O)O)[C@H]1CC[C@H]2[C@@H]3[C@H](O)C[C@@H]4C[C@H](O)CC[C@]4(C)[C@H]3CC[C@]12C | inactive
7 | CCCCCCCCCCCCCCC1CO1 (centres undefined) | inactive
8 | CC(C)NCC(O)COc1ccc(CC(N)=O)cc1 (centres undefined) | inactive
9 | NCCCN(CCO)CCO | inactive
10 | CCCCCCCCCCCCCCCBr | inactive
11 | Cc1ncsc1CCO | inactive
12 | O=C(Nc1ccccc1)OCC(CN1CCCCC1)OC(=O)Nc1ccccc1 (centres undefined) | inactive
13 | CC(C(=O)O)c1ccc(-c2ccccc2)c(F)c1 (centres undefined) | inactive
14 | O=C(C(=O)c1ccc(Br)cc1)c1ccc(Br)cc1 | inactive
15 | OCC1CC2CC1C1CCC(CO)C21 (centres undefined) | inactive
16 | CCCCCCCCCO | inactive
17 | CCCCCCCCC(CO)CCCCCC (centres undefined) | inactive
18 | CC(=O)CC(=O)c1ccccc1 | inactive
19 | CC[C@H](C)[C@@H](C(=O)O)n1sc2ccccc2c1=O | inactive

Row | Compound | Potency
20 | N=C(N=C(N)N)N1CCOCC1 | inactive
21 | N[C@H]1C(O)O[C@H](CO)[C@H](O)[C@@H]1O (some centres undefined) | inactive
22 | O=C(O)COC(=O)Cc1ccccc1Nc1c(Cl)cccc1Cl | inactive
23 | CC(C)(C)C1CCCCC1O (centres undefined) | inactive
24 | N#CCCNCCC#N | inactive
25 | NCCCOCCOCCOCCCN | inactive
26 | N#CCc1cccc(C(F)(F)F)c1 | inactive
27 | Cc1ccc(C(N)=O)cc1N | inactive
28 | C=CC[N+]1([C@H]2C[C@H]3[C@@H]4CC[C@H]5C[C@H](OC(C)=O)[C@@H](N6CCCCC6)C[C@]5(C)[C@H]4CC[C@]3(C)[C@H]2OC(=O)CC)CCCCC1 | inactive
29 | CN(C)CCCOc1nn(Cc2ccccc2)c2ccccc12 | inactive
30 | CC(=O)NCCCS(=O)(=O)O | inactive
31 | CCOC(=O)CC(C)C | inactive
32 | CC(=O)SCc1ccco1 | inactive
33 | Cn1c(=O)c2c(ncn2CC(O)CO)n(C)c1=O (centres undefined) | inactive
34 | CCOC(=O)CC(=O)c1cc(F)c(Cl)nc1Cl | inactive
35 | Nc1nc(N)c2nc(CNc3ccc(C(=O)N[C@@H](CCC(=O)O)C(=O)O)cc3)cnc2n1 | inactive
36 | COCCOCCOCCOCCOC | inactive
37 | O=C(Cl)c1ccc([N+](=O)[O-])cc1 | inactive

Each compound was assayed against Estrogen receptor (Homo sapiens) (UniProt P03372) (assay: qHTS assay to identify small molecule antagonists of the estrogen receptor alpha (ER-alpha) signaling pathway (AID 743069; active = well fitted curve in the direction sought with a large enough effect in the signal ratio in the repeat runs, not every such curve was filed as active; the % refers to the signal ratio)). Conditions: HEK293 ER-alpha-UAS-bla, beta-lactamase ratio, antagonist mode; series mostly up to 69.4 µM.
Procedure, shortened: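 Fluorescence intensity from a beta-lactamase FRET substrate served as the read-out. Cells: HEK293 with stably integrated ER-alpha-UAS-bla reporter. Agonist 17beta-estradiol was co-added with compounds; incubation 18 hr at 37C, substrate 2 hr at room temperature.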

Chain of Estrogen receptor (Homo sapiens) (P03372 whole entry, looked up): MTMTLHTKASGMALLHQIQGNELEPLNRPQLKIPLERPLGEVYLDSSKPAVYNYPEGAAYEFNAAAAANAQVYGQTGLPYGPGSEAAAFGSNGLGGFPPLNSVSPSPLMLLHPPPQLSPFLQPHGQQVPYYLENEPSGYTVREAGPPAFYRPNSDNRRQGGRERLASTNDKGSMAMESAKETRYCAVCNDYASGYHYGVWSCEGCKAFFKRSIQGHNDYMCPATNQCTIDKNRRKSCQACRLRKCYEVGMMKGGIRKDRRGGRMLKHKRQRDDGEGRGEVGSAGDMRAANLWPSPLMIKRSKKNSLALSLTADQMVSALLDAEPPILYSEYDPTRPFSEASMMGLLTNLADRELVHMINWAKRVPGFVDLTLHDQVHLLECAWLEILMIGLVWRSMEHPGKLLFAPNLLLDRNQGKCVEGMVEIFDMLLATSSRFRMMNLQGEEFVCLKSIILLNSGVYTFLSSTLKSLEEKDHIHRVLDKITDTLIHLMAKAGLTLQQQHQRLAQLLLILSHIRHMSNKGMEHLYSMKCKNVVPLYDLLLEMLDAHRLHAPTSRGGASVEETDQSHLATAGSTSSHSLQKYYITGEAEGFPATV

Row | Compound | Potency
38 | Cc1ccc(C(=O)C(C)CN2CCCCC2)cc1 (centres undefined) | inactive
39 | ClC(Cl)(Cl)c1ccc(C(Cl)(Cl)Cl)cc1 | inactive
40 | COC(=O)C(C)=O | inactive
41 | C=C(C)C(=O)OCCN(C)C | inactive
42 | CC(=O)N(O)CCCCCNC(=O)CCC(=O)N(O)CCCCCNC(=O)CCC(=O)N(O)CCCCCN | inactive
43 | C[C@H](CCC(=O)O)[C@H]1CC[C@H]2[C@@H]3[C@H](O)C[C@@H]4C[C@H](O)CC[C@]4(C)[C@H]3CC[C@]12C | inactive
44 | CCCCCCCCCCCCCCC1CO1 (centres undefined) | inactive
45 | CC(C)NCC(O)COc1ccc(CC(N)=O)cc1 (centres undefined) | inactive
46 | NCCCN(CCO)CCO | inactive
47 | CCCCCCCCCCCCCCCBr | inactive
48 | Cc1ncsc1CCO | inactive
49 | O=C(Nc1ccccc1)OCC(CN1CCCCC1)OC(=O)Nc1ccccc1 (centres undefined) | inactive
50 | CC(C(=O)O)c1ccc(-c2ccccc2)c(F)c1 (centres undefined) | inactive
51 | O=C(C(=O)c1ccc(Br)cc1)c1ccc(Br)cc1 | inactive
52 | OCC1CC2CC1C1CCC(CO)C21 (centres undefined) | inactive
53 | CCCCCCCCCO | inactive
54 | CCCCCCCCC(CO)CCCCCC (centres undefined) | inactive
55 | CC(=O)CC(=O)c1ccccc1 | inactive
56 | CC[C@H](C)[C@@H](C(=O)O)n1sc2ccccc2c1=O | inactive

Row | Compound | Potency
57 | N=C(N=C(N)N)N1CCOCC1 | inactive
58 | N[C@H]1C(O)O[C@H](CO)[C@H](O)[C@@H]1O (some centres undefined) | inactive
59 | O=C(O)COC(=O)Cc1ccccc1Nc1c(Cl)cccc1Cl | inactive
60 | CC(C)(C)C1CCCCC1O (centres undefined) | inactive
61 | N#CCCNCCC#N | inactive
62 | NCCCOCCOCCOCCCN | inactive
63 | N#CCc1cccc(C(F)(F)F)c1 | inactive
64 | Cc1ccc(C(N)=O)cc1N | inactive
65 | C=CC[N+]1([C@H]2C[C@H]3[C@@H]4CC[C@H]5C[C@H](OC(C)=O)[C@@H](N6CCCCC6)C[C@]5(C)[C@H]4CC[C@]3(C)[C@H]2OC(=O)CC)CCCCC1 | inactive
66 | CN(C)CCCOc1nn(Cc2ccccc2)c2ccccc12 | inactive
67 | CC(=O)NCCCS(=O)(=O)O | inactive
68 | CCOC(=O)CC(C)C | inactive
69 | CC(=O)SCc1ccco1 | inactive
70 | Cn1c(=O)c2c(ncn2CC(O)CO)n(C)c1=O (centres undefined) | inactive
71 | CCOC(=O)CC(=O)c1cc(F)c(Cl)nc1Cl | inactive
72 | Nc1nc(N)c2nc(CNc3ccc(C(=O)N[C@@H](CCC(=O)O)C(=O)O)cc3)cnc2n1 | inactive
73 | COCCOCCOCCOCCOC | inactive
74 | O=C(Cl)c1ccc([N+](=O)[O-])cc1 | inactive
